Results from the antibiotic and cytotoxicity screens of Wong et al. (2023).
The whole screen tested about 39,000 compounds, of which about 1,500 (3.8%) were called active. Shown is part of a subset that was picked to be rich in actives.

test system: HSkMC (human skeletal muscle cells); assay: cytotoxicity call (relative viability < 0.9); conditions: 10 µM

Row | SMILES | cytotoxicity call
1 | Cc1cccc[n+]1C | inactive
2 | Cc1ccc(S(=O)(=O)Nc2ccc3c(c2)C(=O)N([C@H](C)CO)C[C@H](C)[C@@H](CN(C)C(=O)Nc2ccc(F)cc2)OCCCC[C@H](C)O3)cc1 | inactive
3 | C[C@@H]1CCCCO[C@@H](CN(C)C(=O)Nc2ccc(C(F)(F)F)cc2)[C@H](C)CN([C@@H](C)CO)C(=O)c2cc(NS(=O)(=O)c3ccc(Cl)cc3)ccc2O1 | inactive
4 | COc1ccc(NC(=O)N(C)C[C@H]2Oc3ncc(C#CCN(C)C)cc3C(=O)N([C@@H](C)CO)C[C@@H]2C)cc1 | inactive
5 | CO[C@H]1CN(C)C(=O)c2cc(NS(C)(=O)=O)ccc2OC[C@@H](C)N(C(=O)c2ccc3c(c2)OCO3)C[C@@H]1C | inactive
6 | COc1ccc(S(=O)(=O)Nc2ccc3c(c2)C(=O)N([C@H](C)CO)C[C@H](C)[C@@H](CN(C)C(=O)Nc2c(C)noc2C)OCCCC[C@H](C)O3)cc1 | inactive
7 | C[C@@H]1CCCCO[C@H](CN(C)CC2CCCCC2)[C@H](C)CN([C@H](C)CO)C(=O)c2cc(NC(=O)CCC(F)(F)F)ccc2O1 | inactive
8 | CCS(=O)(=O)Nc1ccc2c(c1)C(=O)N(C)[C@H]1CC[C@@H](CC(=O)N[C@H]3CCN(Cc4ccccc4)C3)O[C@@H]1CO2 | inactive
9 | Fc1ccc(Nc2ncnc3sc(-c4ccccc4)cc23)cc1 | active
10 | CC(C)NC(=O)N(C)C[C@H]1OCc2cn(nn2)CCCC(=O)N([C@H](C)CO)C[C@H]1C | inactive
11 | C[C@H](CO)N1C[C@H](C)[C@@H](CN(C)S(C)(=O)=O)Oc2ccc(NC(=O)Nc3ccc(C(F)(F)F)cc3)cc2CC1=O | inactive
12 | C[C@@H]1CCCCO[C@@H](CN(C)Cc2ccc3c(c2)OCO3)[C@@H](C)CN([C@H](C)CO)C(=O)c2cc(NC(=O)Nc3ccc(C(F)(F)F)cc3)ccc2O1 | inactive
13 | Cc1ccc(S(=O)(=O)N(C)C[C@H]2Oc3ccc(NS(=O)(=O)c4ccc(F)cc4)cc3C(=O)N([C@H](C)CO)C[C@H]2C)cc1 | inactive
14 | C[C@@H]1CN([C@H](C)CO)C(=O)c2cccc(NC(=O)Nc3ccccc3)c2O[C@@H]1CN(C)S(C)(=O)=O | inactive
15 | C=CCOC(=O)[C@@H]1[C@H]2C(=O)O[C@H](c3ccccc3)[C@H](c3ccccc3)N2[C@H](c2ccc(OCCOC(=O)[C@H]3C[C@H]4C(=O)N[C@@H](CCCCN(C)C)C(=O)N4[C@H]3c3cccc(OCCO)c3)cc2)[C@@]12C(=O)Nc1ccc(I)cc12 | inactive
16 | C[C@H]1CN([C@@H](C)CO)C(=O)c2cccc(NS(=O)(=O)c3ccc(Cl)cc3)c2O[C@@H]1CN(C)Cc1ccc(C(F)(F)F)cc1 | inactive
17 | C[C@@H]1CN([C@@H](C)CO)C(=O)c2cc(NS(=O)(=O)c3ccccc3)ccc2O[C@@H]1CN(C)Cc1ccc(Oc2ccccc2)cc1 | inactive
18 | CN(C)C(=O)c1cccc(-c2cccc(-c3nc(C(=O)NC4CCCCC4)cc4c3[C@@H](CCO)N([S@@](=O)C(C)(C)C)C4)c2)c1 | active
19 | Nc1nc(=O)c2nc(C(=O)O)cnc2[nH]1 | inactive
20 | O=C(CN1CCOCC1)NCC[C@@H]1CC[C@H](NC(=O)Cc2ccccn2)[C@@H](CO)O1 | inactive
21 | CCCCC1C(=O)N(c2ccccc2)N(c2ccc(O)cc2)C1=O (centres undefined) | inactive
22 | COCC(=O)Nc1ccc2c(c1)OC[C@@H](C)N(Cc1ccccc1OC)C[C@@H](C)[C@@H](OC)CN(C)C2=O | inactive
23 | C[C@H](NC(=O)C[C@H]1CC[C@H](NC(=O)CN2CCOCC2)[C@@H](CO)O1)c1ccccc1 | inactive

Row | SMILES | cytotoxicity call
24 | COc1ccc2c3c([nH]c2c1)[C@@H](CO)N(CC1CCCC1)C[C@]13CCN(CC1)C(=O)Nc1cccc(c1)F | inactive
25 | C[C@@H]1CN([C@H](C)CO)C(=O)c2cccc(NC(=O)Nc3ccc(F)cc3)c2O[C@H]1CN(C)CC1CCCCC1 | inactive
26 | Cc1ccc(S(=O)(=O)Nc2ccc3c(c2)C(=O)N([C@@H](C)CO)C[C@H](C)[C@@H](CN(C)Cc2ccc(Oc4ccccc4)cc2)O3)cc1 | inactive
27 | CO[C@@H]1CN(C)C(=O)c2cc(NS(C)(=O)=O)ccc2OC[C@@H](C)N(C(=O)CN(C)C)C[C@@H]1C | inactive
28 | C[C@H]1CN([C@@H](C)CO)C(=O)c2cc(NC(=O)Nc3ccccc3)ccc2O[C@H]1CN(C)Cc1ccc(-c2ccccc2)cc1 | inactive
29 | C[C@@H]1CN([C@H](C)CO)C(=O)c2cc(-c3cccc(C#N)c3)cnc2O[C@H]1CN(C)C(=O)c1cnccn1 | inactive
30 | C[C@@H]1CCCCO[C@@H](CN(C)Cc2ccc(C(F)(F)F)cc2)[C@H](C)CN([C@H](C)CO)C(=O)c2cc(NS(C)(=O)=O)ccc2O1 | inactive
31 | O=C(C1=C[C@H](c2ccc(C(F)(F)F)cc2)C[C@H](OCc2ccc(CO)cc2)O1)N1CCN(Cc2ccc3c(c2)OCO3)CC1 | inactive
32 | CCCN(C)C[C@@H]1OCCCC[C@H](C)Oc2ccc(NC(=O)Nc3ccc(C(F)(F)F)cc3)cc2C(=O)N([C@@H](C)CO)C[C@@H]1C | active
33 | Cc1nc2cc(C)c(C)cc2s1 | inactive
34 | CO[C@@H]1CN(C)C(=O)c2ccc(NS(=O)(=O)CC(F)(F)F)cc2OC[C@@H](C)N(Cc2nccs2)C[C@@H]1C | inactive
35 | CCC(=O)NC[C@H](Cc1ccc(OCCc2nc(-c3ccccc3)oc2C)cc1)N/C(C)=C\C(=O)c1ccc(C(F)(F)F)cc1 | active
36 | CCCC(=O)Nc1nc2[nH]c(C)cc(=O)n2n1 | inactive
37 | CSCC[C@H](NC(=O)[C@H](Cc1ccc(OS(=O)(=O)O)cc1)NC(=O)[C@@H](N)CC(=O)O)C(=O)NCC(=O)N[C@@H](Cc1c[nH]c2ccccc12)C(=O)N[C@@H](CCSC)C(=O)N[C@@H](CC(=O)O)C(=O)N[C@@H](Cc1ccccc1)C(N)=O | active
38 | C[C@H]1CCCCO[C@H](CN(C)C(=O)c2ccccc2)[C@@H](C)CN([C@@H](C)CO)C(=O)c2cc(NC(=O)c3ccccc3)ccc2O1 | inactive
39 | CCOC(=O)[C@@](C)(N)Cc1ccc(O)c(O)c1 | active
40 | NC(=O)c1ccc([N+](=O)[O-])cc1Cl | inactive
41 | CCCCC(=O)OCC(=O)[C@]1(O)Cc2c(O)c3c(c(O)c2[C@@H](O[C@H]2C[C@H](NC(=O)C(F)(F)F)[C@H](O)[C@H](C)O2)C1)C(=O)c1c(OC)cccc1C3=O | active
42 | C[C@@H]1CCCCO[C@@H](CN(C)CC2CCCCC2)[C@@H](C)CN([C@H](C)CO)C(=O)c2cc(NC(=O)Nc3ccc(F)cc3)ccc2O1 | inactive
43 | C[C@@H]1CN([C@@H](C)CO)C(=O)c2ccccc2-c2ccccc2CO[C@H]1CN(C)S(=O)(=O)c1ccc(C(F)(F)F)cc1 | inactive
44 | O=C(C[C@H]1CC[C@@H]2[C@H](COC[C@H](O)CN2C(=O)c2ccncc2)O1)NC1CCC1 | inactive
45 | Cl.N=C(N)NC(=N)N1CCOCC1 | inactive
46 | O=C(N[C@H]1CC=CC[C@H](CC(=O)N(CCO)Cc2ccccc2)C(=O)NCC(c2ccccc2)OC1=O)OCC1c2ccccc2-c2ccccc21 (some centres undefined) | inactive

Row | SMILES | cytotoxicity call
47 | C[C@@H]1CCCCO[C@@H](CN(C)S(=O)(=O)c2ccc(Cl)cc2)[C@@H](C)CN([C@@H](C)CO)C(=O)c2cc(NC(=O)Nc3cccc4ccccc34)ccc2O1 | inactive
48 | COc1ccc2c3c([nH]c2c1)[C@@H](CO)N(CC1CCCCC1)C[C@]13CCN(CC1)C(=O)Nc1cccc(c1)F | active
49 | C[C@H]1CN([C@@H](C)CO)S(=O)(=O)c2ccc(-c3ccncc3)cc2O[C@@H]1CN(C)C(=O)c1cccc(F)c1 | inactive
50 | C=CCNC(=O)[C@H]1CCCN(S(C)(=O)=O)C1 | inactive
51 | C[C@H]1CCCCO[C@H](CN(C)C(=O)Nc2ccc3c(c2)OCO3)[C@@H](C)CN([C@@H](C)CO)C(=O)c2cc(NS(=O)(=O)c3ccccc3)ccc2O1 | inactive
52 | COc1ccc(O)cn1 | inactive
53 | C[C@@H]1CN([C@@H](C)CO)C(=O)c2cc(NS(C)(=O)=O)ccc2O[C@@H](C)CCCCO[C@@H]1CN(C)S(=O)(=O)c1cccs1 | inactive
54 | CCc1ccc(NC(=O)C2CCN(S(=O)(=O)c3c(C)[nH]c(=O)[nH]c3=O)CC2)cc1 | inactive
55 | Clc1ccccc1C(c1ccccc1)(c1ccccc1)n1ccnc1 | active
56 | Cc1ccc(S(=O)(=O)Nc2ccc3c(c2)C(=O)N([C@@H](C)CO)C[C@H](C)[C@H](CN(C)Cc2ccc(C(=O)O)cc2)OCCCC[C@H](C)O3)cc1 | inactive
57 | C[C@@H]1CN([C@@H](C)CO)C(=O)c2cc(NC(=O)NC3CCCCC3)ccc2O[C@@H](C)CCCCO[C@H]1CN(C)C(=O)CCC(F)(F)F | inactive
58 | C[C@@H]1CN([C@H](C)CO)C(=O)c2cccc(NS(C)(=O)=O)c2O[C@@H]1CN(C)Cc1ccc(C(=O)O)cc1 | inactive
59 | CO[C@H]1O[C@H](CO)[C@@H](OC(=O)Nc2ccc3c(c2)OCO3)[C@@H]2OC(=O)[C@H](Cc3cccc(Br)c3)C/C=C/C[C@@H](Cc3cccc(Br)c3)C(=O)O[C@@H]12 | inactive
60 | C[C@@H]1CCCCO[C@H](CN(C)C(=O)Nc2ccc3c(c2)OCO3)[C@@H](C)CN([C@@H](C)CO)C(=O)c2cc(NS(=O)(=O)c3cccs3)ccc2O1 | inactive
61 | Cc1cc(C)c2c(c1)[C@@H](N(Cc1cc(C(F)(F)F)cc(C(F)(F)F)c1)c1nnn(C)n1)CCCN2C[C@H]1CC[C@H](C(=O)O)CC1 | active
62 | C[C@H](CO)N1C[C@H](C)[C@@H](CN(C)Cc2ccc3c(c2)OCO3)OCCCC[C@H](C)Oc2ccc(NC(=O)Nc3cccc4ccccc34)cc2C1=O | active
63 | C[C@@H]1CCCCO[C@@H](CN(C)S(=O)(=O)c2ccc(Cl)cc2)[C@H](C)CN([C@@H](C)CO)C(=O)c2cc(NC(=O)Nc3ccc(C(F)(F)F)cc3)ccc2O1 | inactive
64 | COC(=O)C1(C)CCCC2(C)c3ccc(C(C)C)cc3C(=O)CC12 (centres undefined) | inactive
65 | C[C@H]1CN([C@@H](C)CO)C(=O)c2cccc(NC(=O)Nc3ccc4c(c3)OCO4)c2O[C@@H]1CN(C)Cc1ccc(Cl)c(Cl)c1 | inactive
66 | NC(=O)c1cn([C@@H]2O[C@H](CO)[C@@H](O)[C@H]2O)c2ncnc(N)c2c1=O | active
67 | CN1CCN(C)C2(CCN(C(=O)c3ccn[nH]3)CC2)C1=O | inactive
68 | C=CC(C)(O)CCC=C(C)C (centres undefined) | inactive
69 | CO[C@H]1/C=C\O[C@@]2(C)Oc3c(C)c(O)c4c(c3C2=O)[C@]2(C=C(NC(=O)/C(C)=C\C=C/[C@@H](C)[C@@H](O)[C@@H](C)[C@@H](O)[C@@H](C)[C@@H](OC(C)=O)[C@@H]1C)C4=O)OCC(=O)O2 | active
